# From PubChem BioAssay AID1508600 (Functional Genomics Laboratory (NCATS/FGL), 2020)
# Out of some 53,000 sequences screened, about 3,700 (7%) were called active.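 Rule for the calls: active = gene knockdowns whose robust z-score for IL-1 alpha signal is at least 2 or at most -2, so actives lie on both sides; inactive = the rest.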 Only a selection was taken, and actives are over-represented in it overall.
# Assay: Components of the Cytosolic LPS Sensing Pathway: Gene Identification via Genome-wide siRNA Screen;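 note: robust z of the log signal after scaling to non-targeting control siRNA wells of the plate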
# Conditions: RAW264.7 macrophages, IL-1a HTRF, actives lie on both sides, screened at 100 nM (by protocol), cells primed 5 h with Pam3CSK4 first
# Outline: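 Using IL-1a HTRF as read-out, the screen measured release from RAW264.7 cells after 48h siRNA knockdown (100 nM), 5 h Pam3CSK4 priming and 24 h cytosolic LipidA. Values were expressed relative to negative-control wells as robust z-scores.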
row,Sequence,z-score
1,GGAAAAAAAACACUGACUGTT against Hoxa5,1.05 (inactive)
2,GGCGGUGUUUUACUACAAGTT against Capn7,3.99 (active)
3,GGUCACAGACAUUCCCGAATT against Atad2,-2.89 (active)
4,GGGUAAAAGGCUUUUUUGUTT against St8sia6,-0.699 (inactive)
5,GGCAUCUUCAUGUACUUGCTT against Olfr1445,1.5 (inactive)
6,GCGGUAUGGCAUGGUACAUTT against LTO1,-0.855 (inactive)
7,GGAUGAAGAACCACUCAAATT against Ankzf1,-1.06 (inactive)
8,CGCACAAAGGAUUUUUGUATT against Epha7,-0.064 (inactive)
9,CCCAUGUCGUGACAUCACATT against Slc26a7,-2.93 (active)
10,GCUGAGUCCAUUGAAGAAGTT against Pebp4,0.255 (inactive)
11,GGAUUUGUUCAAAUAACAGTT against Lsm14a,-0.664 (inactive)
12,GGAUAACCGUAUUAAUUUCTT against Gm2a,0.709 (inactive)
13,CGGCCAUAUAAUUUUGAAUTT against Tbx20,0.233 (inactive)
14,GGGUCAAAUCUGACUGCAUTT against Klf10,0.501 (inactive)
15,CGAGGACAAAAAUACCGACTT against Supt6,-1.51 (inactive)
16,GAACGACAACCCGAUAAUGTT against Ttc9c,-0.141 (inactive)
17,CCGUAGACUCGGUGAAGCUTT against Plpbp,-0.143 (inactive)
18,GGACUCCGUCAUAUACGAATT against Olfr1102,-0.187 (inactive)
19,GGGCUCCUUUUUUUUUUUUTT against Frat1,-2.55 (active)
20,GGCUGUUAUCCAGAGAGAUTT against Nim1k,0.177 (inactive)
21,GGUGGAGUUUCUCAAAAGCTT against Kcnc3,0.0264 (inactive)
22,GGUUAAUAUUAGCAUCGUCTT against Zdhhc23,0.908 (inactive)
23,CCGAAAAUGGUAAAUAACUTT against Rnf17,0.111 (inactive)

row,Sequence,z-score
1,GGAAUGGUAUCAGACUUCUTT against Tarm1,1.54 (inactive)
2,GCGUAUAAGCUCAGUAGACTT against Phlpp1,1.06 (inactive)
3,GGAAAUUGUGAGAAGAACUTT against Slx4ip,2.33 (active)
4,CCCACCUUAUGGGACAAAATT against Hlf,2.05 (active)
5,GGACUUUUUCAAAGGUUUUTT against Eif4g3,2.37 (active)
6,GGCUAUCACCUCCAACACCTT against Fkbp8,-1.04 (inactive)
7,GGCUUCAGUGAUGAAUGAATT against Tor1aip1,-0.594 (inactive)
8,GGUUUUCUUAAAAUAGGAGTT against Tat,-0.205 (inactive)
9,AUCUCUCGGUGGUGGACUGTT against Olfr1474,0.583 (inactive)
10,GCUAGAAUUCAUGUUUCGUTT against Dgkg,0.487 (inactive)
11,GGAGUUUCUACGUGUAUGCTT against Tpra1,-0.161 (inactive)
12,GCAGCUUUUUGAGGUGUUATT against Slc9a7,3.07 (active)
13,CGGAAUGUAGGACACGAAUTT against Ltb,-0.267 (inactive)
14,GGCACUUCUUUCCAAGACGTT against Gbp7,-0.373 (inactive)
15,GGCAGGCAACCAAUCAAAUTT against Npepps,1.29 (inactive)
16,GGAUAGAAACAUUUCUGUGTT against Olfr1145,2.1 (active)
17,GCUAUGUAAGACAUUUAACTT against Ccdc162,1.6 (inactive)
18,CCUCUCUUUAACAGGUCACTT against 1700034H15Rik,1.35 (inactive)
19,GGUAGAAGAAUUGUUUGUGTT against Tcp11l1,0.967 (inactive)
20,GGAAUUUGUGAAAAGAAGUTT against Aldh1a2,-0.923 (inactive)
21,GGGUUUUUUUUUUCCUUCCTT against Hsd17b1,-0.0306 (inactive)
22,CCUGAAAGCUAAUAUGAAATT against Defb44-ps,0.0593 (inactive)
23,GCUCAUUGGGAUCAUUGGUTT against Fancd2,1.45 (inactive)

row,Sequence,z-score
1,GCCUCUAUUCUACACCACATT against Gpr137,-2.1 (active)
2,GACAUACCAGCCGUAUAACTT against Erh,-2.39 (active)
3,GGUUUGAUGUUAGACAACGTT against Trim34a,0.652 (inactive)
4,GCAUGGUUUAAUGGCUCGGTT against Atpsckmt,-1.93 (inactive)
5,CCCACUUCCGAUCCAAAGATT against Zfp593,0.936 (inactive)
6,GCUAAGCACAAUGUGUACATT against Dus4l,-0.633 (inactive)
7,GCAUAAGCCUAAAAAUUCUTT against Ptprd,0.43 (inactive)
8,GGUAGUCAUACAGAUAUGUTT against Hey2,0.973 (inactive)
9,GGUUGUGAAUGUAAGUGAGTT against Entpd1,-0.787 (inactive)
10,GCCGUGCAACACUUCUACATT against Esrrb,-0.471 (inactive)
11,CCAAUGAUGGAGCUGAAGCTT against Ranbp1,-2.72 (active)
12,CGGUGCUUGCUUCUAUGUGTT against Olfr642,0.201 (inactive)
13,GGGUAGUUAUACAAACUAATT against Snapc5,1.53 (inactive)
14,GGCCUUUGAGAAGAACAUUTT against Copz1,-2.16 (active)
15,GGAGAAGGAUCUGAACGAGTT against Nog,-1.24 (inactive)
16,GCACUUUGACAUUUUGGUATT against Arl4c,-0.0352 (inactive)
17,CCCUCUAUCCUUAAACCAUTT against Erg28,-0.549 (inactive)
18,CGCUCUUUCAGCACAAGAATT against Zfp422,-1.57 (inactive)
19,GCAGUGAUCCGGAACAAAUTT against Tmc3,-0.455 (inactive)
20,GGCUACCGAGACAAUGCUUTT against Pcmtd1,0.232 (inactive)
21,GGUGGAGUUCGUGUUGAGCTT against Slc6a11,-0.527 (inactive)
22,GGACAGCAGUAAAUAUACUTT against Coq3,0.423 (inactive)
23,GGUCAGAGCUCUGGACAAATT against Hsd3b1,4.24 (active)
